# Laboratory results published in the supplement of paper PMC6953052.
# Where “and” joins values, the source holds several entries; their conditions need not be identical. Equal values may be shown once. Whole data set: some 1,700 compounds, median “fraction of GFP-LC3-positive cells (≥5 vesicles/cell)” near 0.43, cut for the highest 2% near 0.81. Shown is part of a subset that was picked to be rich in the highest values.
# System: CbCln3 Δex7/8/Δex7/8 GFP-LC3 cerebellar neuronal cells
# Assay: fraction of GFP-LC3-positive cells (≥5 vesicles/cell); higher = more autophagosome accumulation
# Outline: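 Compound (~50 nL in DMSO) was pin-transferred in duplicate onto wild-type or mutant CbCln3 cerebellar cells stably expressing GFP-LC3, seeded at 2 × 10^3/well in 384-well plates, for 24 h at 33 °C. After fixation in 3.2% PFA, three fields per well were imaged at 10×. The value reported is the duplicate average of the fraction of cells meeting a vesicle-count threshold, with CellProfiler counting GFP-LC3 vesicles per cell and out-of-focus images excluded. Cells met the threshold at 5 or more vesicles.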
row,SMILES,fraction of GFP-LC3-positive cells
1,CC(=O)N[C@@H](CC(C)C)C(=O)O [N-Acetyl-L-leucine],0.38
2,COc1ccc2c(c1)c(CC(=O)OCC(=O)O)c(C)n2C(=O)c1ccc(Cl)cc1 [Acemetacin],0.361
3,CNc1ncnc2c1ncn2[C@@H]1O[C@H](CO)[C@@H](O)[C@H]1O [N6-methyladenosine],0.417
4,COc1ccc(C[C@H](N)C(=O)N[C@H]2[C@@H](O)[C@H](n3cnc4c(N(C)C)ncnc43)O[C@@H]2CO)cc1.Cl.Cl [Puromycin dihydrochloride],0.937
5,COc1ccc(CC(N)C(=O)N[C@H]2[C@@H](O)[C@H](n3cnc4c(N(C)C)ncnc43)O[C@@H]2CO)cc1 (some centres undefined) [puromycin],0.782
6,CCN(CC)Cc1cc(Nc2ccnc3cc(Cl)ccc23)ccc1O.Cl.Cl.O.O [Amodiaquin dihydrochloride dihydrate],0.513
7,CCN(CC)CCCC(C)Nc1ccnc2cc(Cl)ccc12.O=P(O)(O)O.O=P(O)(O)O (centres undefined) [Chloroquine diphosphate],0.518
8,CCN(CC)CCCC(C)Nc1c2ccc(Cl)cc2nc2ccc(OC)cc12.Cl.Cl.O.O (centres undefined) [Quinacrine dihydrochloride dihydrate],0.866
9,NC1CONC1=O (stereo in doubt) [(S)-(-)-Cycloserine],0.414
10,CNC(C)CCC=C(C)C.CNC(C)CCC=C(C)C.O=C(O)C(O)C(O)C(O)C(O)C(=O)O (centres undefined) [Isometheptene mucate],0.479
11,Cc1c(N(C)C)c(=O)n(-c2ccccc2)n1C [Amidopyrine],0.504
12,COc1ccc2cc1Oc1ccc(cc1)C[C@H]1c3cc(c(OC)cc3CCN1C)Oc1c(OC)c(OC)cc3c1[C@H](C2)N(C)CC3,0.746
13,COc1ccc2cc1Oc1ccc(cc1)C[C@H]1c3cc(c(OC)cc3CCN1C)Oc1c(OC)c(OC)cc3c1[C@H](C2)N(C)CC3 [Tetrandrine],0.679
14,COc1cc2c3cc1Oc1c(OC)c(OC)cc4c1[C@@H](Cc1ccc(OC(=O)c5ccc([N+](=O)[O-])cc5)c(c1)Oc1ccc(cc1)C[C@@H]3N(C)CC2)N(C)CC4 [E6 berbamine],0.834
15,CN(C)CCN(Cc1ccc(Cl)cc1)c1ccccn1.Cl [Chloropyramine hydrochloride],0.566
16,CNCCc1ccccn1.CS(=O)(=O)O.CS(=O)(=O)O [Betahistine mesylate],0.488
17,c1ccc(CN(CCN(Cc2ccccn2)Cc2ccccn2)Cc2ccccn2)nc1,0.952
18,CCc1cccc2c3c([nH]c12)C(CC)(CC(=O)O)OCC3 (centres undefined) [Etodolac],0.495
19,CCc1cc(Cl)c(OC)c(C(=O)NC[C@@H]2CCCN2CC)c1O.Cl [S(-)Eticlopride hydrochloride],0.341
20,C[C@]1(Cn2ccnn2)[C@H](C(=O)O)N2C(=O)C[C@H]2S1(=O)=O [Tazobactam],0.531
21,CCCCCCCCCCCCCCC[C@@H](O)[C@@H](N)CO,0.515
22,CCCCCCCCCCCCCCC[C@@H](O)[C@@H](N)CO [Dihydrosphingosine],0.348
23,C[C@]12C=CC(=O)C=C1CC[C@@H]1[C@@H]2C(=O)C[C@@]2(C)[C@H]1CC[C@]2(O)C(=O)CO [Prednisone],0.49

row,SMILES,fraction of GFP-LC3-positive cells
1,CCCC[C@@H](C)/C=C(C)/C=C(\C)C(=O)NC1=C[C@@](O)(/C=C/C=C/C=C/C(=O)NC2=C(O)CCC2=O)[C@@H]2O[C@@H]2C1=O [manumycin A],0.917
2,CC(C)NC[C@H](O)COc1cccc2ccccc12.Cl [(S)-propranolol hydrochloride],0.275
3,COc1cc(/C=C/C(=O)N2CCC=CC2=O)cc(OC)c1OC [Piperlongumine],0.901
4,COc1cc(C(=O)OCCCN2CCCN(CCCOC(=O)c3cc(OC)c(OC)c(OC)c3)CC2)cc(OC)c1OC.Cl.Cl [Dilazep dihydrochloride],0.699
5,COC(=O)[C@H]1[C@H]2C[C@@H]3c4[nH]c5cc(OC)ccc5c4CCN3C[C@H]2C[C@@H](OC(=O)/C=C/c2cc(OC)c(OC)c(OC)c2)[C@@H]1OC [Rescinnamin],0.292
6,CN(C)CCC(c1ccccc1)c1ccccn1.O=C(O)/C=C\C(=O)O (centres undefined) [Pheniramine maleate],0.47
7,COc1cc(-c2ccc(=O)[nH]n2)ccc1OC(F)F [zardaverine],0.33
8,CCCCCCCC/C=C/CCCCCCCCCC(=O)O [11(E)-Eicosenoic acid],0.25
9,CCCCCCCC/C=C/CCCCCCCCCC(=O)O [5561-99-9 11(Z)-Eicosenoic acid],0.401
10,Cl.Cl.OCCN1CCN(CC/C=C2/c3ccccc3Sc3ccc(C(F)(F)F)cc32)CC1 [Flupentixol dihydrochloride cis-(Z)],0.291
11,CCCCC/C=C\C[C@@H](O)/C=C/C=C\CCC(=O)O [Tetranor-12(R)-HETE],0.513
12,CC(C)NCC(O)COc1cccc2ccccc12.Cl (stereo in doubt) [(R)-Propranolol hydrochloride],0.486
13,C[C@@H]1C/C=C/C=C/C=C/C=C/[C@H](O[C@@H]2O[C@H](C)[C@@H](O)[C@H](N)[C@@H]2O)C[C@@H]2O[C@](O)(C[C@@H](O)C[C@H]3OC3/C=C/C(=O)O1)C[C@H](O)[C@H]2C(=O)O (some centres undefined) [Natamycin],0.298
14,NS(=O)(=O)c1cc(C(=O)O)c(NCc2ccco2)cc1Cl [Furosemide],0.511
15,CCC(C)[C@H](NS(=O)(=O)c1cccc2ccccc12)C(=O)N[C@H](C=O)Cc1c[nH]c2ccccc12 (some centres undefined),0.69 and 0.692
16,CCN[C@H]1C[C@H](C)S(=O)(=O)c2sc(S(N)(=O)=O)cc21.Cl [Dorzolamide hydrochloride],0.432
17,C=C1c2c(Cl)ccc(O)c2C(=O)C2=C(O)[C@]3(O)C(=O)C(C(N)=O)=C(O)[C@@H](N(C)C)[C@@H]3[C@@H](O)C12.O=C(O)c1cc(S(=O)(=O)O)ccc1O (some centres undefined) [Meclocycline sulfosalicylate],0.345
18,CCc1cc(C(N)=S)ccn1 [Ethionamide],0.393
19,O=C(CCNNC(=O)c1ccncc1)NCc1ccccc1 [Nialamide],0.406
20,Clc1cccc(Nc2nnc(-c3ccccc3)c3ccccc23)c1,0.522
21,CC[C@H](C)C(=O)O[C@H]1C[C@@H](C)C=C2C=C[C@H](C)[C@H](CC[C@@H]3C[C@@H](O)CC(=O)O3)[C@H]21 [Lovastatin],0.0901
22,C=CC(N)CCC(=O)O (centres undefined) [Vigabatrin],0.474
23,O=C(O)CCCC[C@@H]1SC[C@@H]2NC(=O)N[C@@H]21 [Biotin],0.393

row,SMILES,fraction of GFP-LC3-positive cells
1,CCN(CC)CCOCCOC(=O)C1(c2ccccc2)CCCC1.O=C(O)CC(O)(CC(=O)O)C(=O)O [Carbetapentane citrate],0.469
2,NS(=O)(=O)c1cc(C(=O)O)cc(N2CCCC2)c1Oc1ccccc1 [Piretanide],0.344
3,CC(C(=O)O)c1ccc(C(=O)c2ccccc2)s1 (centres undefined) [Tiaprofenic acid],0.467
4,CN(C(Cc1ccc(OS(=O)(=O)c2cccc3cnccc23)cc1)C(=O)N1CCN(c2ccccc2)CC1)S(=O)(=O)c1cccc2cnccc12 (centres undefined),0.324 and 0.255
5,CCCCCCCCCCCCCCCCCCOC[C@@H](O)COP(=O)([O-])OCC[N+](C)(C)C,0.362
6,Cc1cc2cc3c(C)cc(=O)oc3c(C)c2o1 [Trioxsalen],0.357
7,COc1cc(C)nc(-n2nc(C)cc2OC)n1 [Epirizole],0.324
8,C[N+]1(CCCCC[N+]2(C)CCCC2)CCCC1.O=C([O-])[C@H](O)[C@@H](O)C(=O)O.O=C([O-])[C@H](O)[C@@H](O)C(=O)O [Pentolinium bitartrate],0.493
9,COC(=O)C1=C(C)NC(C)=C(C(=O)OCCN(C)Cc2ccccc2)C1c1cccc([N+](=O)[O-])c1 (centres undefined) [Nicardipine],0.146
10,Nc1nc(S)c2ncn([C@@H]3O[C@H](CO)[C@@H](O)[C@H]3O)c2n1 [Thioguanosine],0.576
11,Nc1ncn(C2O[C@H](CO)[C@@H](O)[C@H]2O)c(=O)n1 (some centres undefined) [Azacytidine-5],0.861
12,Nc1ncnc2c1ncn2C1O[C@H](CO)[C@@H](O)[C@@H]1O (some centres undefined) [Vidarabine],0.406
13,Nc1ccc(S(=O)(=O)Nc2ncccn2)cc1 [Sulfadiazine],0.438
14,C=C1CC[C@H](O)C/C1=C/C=C1\CCC[C@]2(C)[C@@H]([C@H](C)CCCC(C)C)CC[C@@H]12 [Cholecalciferol],0.281
15,Oc1cc(O)c2c(c1)O[C@H](c1ccc(O)c(O)c1)[C@@H](O)C2 [Epicatechin-(-)],0.438
16,NS(=O)(=O)c1cc2c(cc1C(F)(F)F)NCNS2(=O)=O [Hydroflumethiazide],0.451
17,C[C@@H](O)CCC[C@H](O)/C=C/[C@@H]1[C@@H](C/C=C\CCCC(=O)O)[C@@H](O)C[C@H]1O [19(R)-Hydroxy-prostaglandin F2a],0.532
18,O=C(NCCNCC(O)COc1ccc(O)cc1)N1CCOCC1.O=C(NCCNCC(O)COc1ccc(O)cc1)N1CCOCC1.O=C(O)/C=C/C(=O)O (centres undefined) [Xamoterol hemifumarate],0.32
19,COc1cc([C@@H]2c3cc4c(cc3[C@@H](OC3OC5COC(C)OC5C(O)C3O)[C@H]3COC(=O)[C@H]23)OCO4)cc(OC)c1O (some centres undefined) [etoposide],0.664
20,Cc1cccc(C)c1NC(=O)C(C)N.Cl (centres undefined) [Tocainide hydrochloride],0.504
21,Cl.c1ccc(CC2=NCCN2)cc1 [Tolazoline hydrochloride],0.508
22,C=CC(=O)c1ccc2ccccc2c1,0.499
23,NC[C@H]1CC[C@H](C(=O)O)CC1 [Tranexamic acid],0.53
